Source: PubChem BioAssay (NCI)
The panel holds about 83,000 compounds, 20% with a hit somewhere; the sample as a whole holds those more often.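 Cells were grown in 96-well plates and exposed to the test compound at a single concentration for 48 hours; results are reported as percent growth, with values below 10 considered active.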 Active and inactive are the calls of the source.

How the values were obtained:
Test in all cases: NCI-60 one-dose screen, 48 h (100 = growth as untreated, 0 = no growth, -100 = all killed)
Details in all cases: 10 µM
NCI-H23 lung = system: NCI-H23 lung
NCI-H226 lung = system: NCI-H226 lung
NCI-H322M lung = system: NCI-H322M lung
NCI-H460 lung = system: NCI-H460 lung
NCI-H522 lung = system: NCI-H522 lung
A549/ATCC NSCLC = system: A549/ATCC NSCLC
786-0 renal = system: 786-0 renal
COLO 205 colon = system: COLO 205 colon
DU-145 prostate = system: DU-145 prostate
K-562 leukemia = system: K-562 leukemia
MALME-3M melanoma = system: MALME-3M melanoma
MDA-MB-231 breast = system: MDA-MB-231 breast
RXF 393 renal = system: RXF 393 renal
SF-268 CNS = system: SF-268 CNS
SF-295 CNS = system: SF-295 CNS
SF-539 CNS = system: SF-539 CNS
UACC-257 melanoma = system: UACC-257 melanoma
M14 melanoma = system: M14 melanoma
HCT-15 colon = system: HCT-15 colon
HOP-62 NSCLC = system: HOP-62 NSCLC

Measured: growth

COc1ccc(-c2nn(-c3cccc(NC(=O)Nc4ccccc4)c3)cc2-c2ccncc2)cc1Cl
active: NCI-H460 lung 4.93% | NCI-H522 lung 5.77% | A549/ATCC NSCLC -4.41% | COLO 205 colon -50.6% | MDA-MB-231 breast -9.47% | RXF 393 renal -59.3% | SF-295 CNS -7.17% | SF-539 CNS -59.1% | UACC-257 melanoma -32.9% | M14 melanoma 9.94%
inactive: NCI-H23 lung 42.6% | NCI-H226 lung 70.6% | NCI-H322M lung 39.5% | 786-0 renal 42.2% | DU-145 prostate 50.1% | K-562 leukemia 10.4% | MALME-3M melanoma 17.9% | SF-268 CNS 27.9% | HCT-15 colon 16.6%

CCN(CCCCCCCCCCN1CC(=O)N(CCCCCCCCCCN(CC)Cc2ccccc2OC)CC1=O)Cc1ccccc1OC
active: NCI-H23 lung -26.1% | NCI-H226 lung -2.55% | HOP-62 NSCLC -71.6% | NCI-H460 lung -93.3% | NCI-H522 lung -74% | A549/ATCC NSCLC -48.8% | 786-0 renal -72.5% | COLO 205 colon -91.6% | DU-145 prostate -52.9% | K-562 leukemia -58.2% | MALME-3M melanoma -83.6% | MDA-MB-231 breast -66.3% | SF-268 CNS 4.39% | SF-295 CNS -76.7% | SF-539 CNS -93.2% | UACC-257 melanoma -86.9% | M14 melanoma -90.2% | HCT-15 colon -17%

COc1ccc(-c2csc(NC(=O)CSc3nc(C)c(-c4ccccc4)n3Nc3ccccc3)n2)cc1
active: SF-295 CNS -9.42%
inactive: NCI-H23 lung 21.8% | NCI-H226 lung 63.8% | HOP-62 NSCLC 71.1% | NCI-H460 lung 43.2% | NCI-H522 lung 58.2% | A549/ATCC NSCLC 36.6% | 786-0 renal 53.3% | COLO 205 colon 66.6% | DU-145 prostate 65.3% | K-562 leukemia 24.8% | MALME-3M melanoma 60.4% | MDA-MB-231 breast 65.8% | RXF 393 renal 63.9% | SF-268 CNS 44.7% | SF-539 CNS 72.7% | UACC-257 melanoma 89.3% | M14 melanoma 50.4% | HCT-15 colon 44.2%

CC1(C)Cc2c(sc3ncn4nc(-c5ccc(O)cc5)nc4c23)CO1
inactive: NCI-H23 lung 90.9% | NCI-H226 lung 57.9% | NCI-H322M lung 90.4% | NCI-H460 lung 63.2% | NCI-H522 lung 53.5% | 786-0 renal 74.9% | COLO 205 colon 114% | DU-145 prostate 76.1% | K-562 leukemia 76.8% | MALME-3M melanoma 68.2% | MDA-MB-231 breast 70.5% | RXF 393 renal 66.3% | SF-268 CNS 64.1% | SF-295 CNS 76.2% | SF-539 CNS 75.1% | UACC-257 melanoma 89.7% | M14 melanoma 86.6% | HCT-15 colon 75.1%

COc1cc(Cl)cc(-c2nn(-c3cccc(NC(=O)Nc4ccc(Cl)c(Cl)c4)c3)cc2-c2ccncc2)c1
active: NCI-H23 lung 5.72% | NCI-H226 lung 7.27% | NCI-H460 lung 3.1% | NCI-H522 lung -19% | COLO 205 colon -70.3% | MALME-3M melanoma -19.8% | MDA-MB-231 breast -21% | RXF 393 renal 4.46% | SF-295 CNS -2.42% | UACC-257 melanoma -11.5%
inactive: HOP-62 NSCLC 15.7% | A549/ATCC NSCLC 11.4% | 786-0 renal 19.6% | DU-145 prostate 12.1% | K-562 leukemia 10% | SF-268 CNS 25.3% | SF-539 CNS 20.9% | M14 melanoma 18.7% | HCT-15 colon 13.9%

N#CCCN1C/C(=C/c2ccccc2)C(=O)/C(=C/c2ccccc2)C1
inactive: NCI-H23 lung 78.9% | NCI-H226 lung 69.8% | HOP-62 NSCLC 59.5% | NCI-H460 lung 71% | A549/ATCC NSCLC 76.6% | 786-0 renal 34.1% | COLO 205 colon 59.4% | DU-145 prostate 35.2% | MDA-MB-231 breast 13.9% | RXF 393 renal 50.3% | SF-268 CNS 24.7% | SF-295 CNS 26.3% | SF-539 CNS 76.1% | UACC-257 melanoma 56.2%
active: NCI-H522 lung -51.6% | K-562 leukemia 2.2% | MALME-3M melanoma -28.7% | M14 melanoma -9.82%

COc1ccc2c(c1)O/C(=C\c1ccc([N+](=O)[O-])o1)C2=O
inactive: NCI-H226 lung 22.3%
active: NCI-H23 lung -3.07% | HOP-62 NSCLC -12.4% | NCI-H460 lung -20.9% | NCI-H522 lung -63% | A549/ATCC NSCLC -10.9% | 786-0 renal -27.3% | COLO 205 colon -79.4% | DU-145 prostate -11.1% | K-562 leukemia 2.05% | MALME-3M melanoma -37.1% | MDA-MB-231 breast 8.07% | RXF 393 renal -74% | SF-268 CNS -5.87% | SF-295 CNS 9.85% | SF-539 CNS -43.2% | UACC-257 melanoma -13.1% | M14 melanoma -15.5% | HCT-15 colon 2.39%

Clc1ccc(Nc2ccnc(NCCNc3ccnc4cc(Cl)ccc34)n2)cc1
active: NCI-H460 lung 7.77% | NCI-H522 lung -34.5% | 786-0 renal -62% | COLO 205 colon -91% | K-562 leukemia -54.6% | MALME-3M melanoma -83.6% | MDA-MB-231 breast -20.4% | RXF 393 renal 0.0582% | SF-268 CNS -10.7% | SF-295 CNS -58.9% | SF-539 CNS -94.5% | M14 melanoma -86.8% | HCT-15 colon 3.75%
inactive: NCI-H23 lung 47.6% | NCI-H226 lung 63.3% | HOP-62 NSCLC 66.7% | A549/ATCC NSCLC 10.8% | DU-145 prostate 36%

COc1cc(NC(=O)CCSc2nc3ccc(Cl)cc3c(=O)n2Cc2ccccc2)cc(OC)c1OC
active: NCI-H522 lung -9.19%
inactive: NCI-H23 lung 93.5% | NCI-H226 lung 31.1% | HOP-62 NSCLC 57.2% | NCI-H460 lung 81.8% | A549/ATCC NSCLC 59.3% | 786-0 renal 93.2% | COLO 205 colon 107% | DU-145 prostate 108% | K-562 leukemia 67.1% | MALME-3M melanoma 84.3% | MDA-MB-231 breast 51.2% | RXF 393 renal 57.2% | SF-268 CNS 95.1% | SF-295 CNS 66.2% | SF-539 CNS 26.8% | UACC-257 melanoma 61% | M14 melanoma 75.2% | HCT-15 colon 72.5%

O=C(CSSCC(=O)c1ccc(Cl)cc1)c1ccc(Cl)cc1
inactive: NCI-H23 lung 79.5% | NCI-H226 lung 88.6% | HOP-62 NSCLC 78.6% | NCI-H460 lung 35.8% | NCI-H522 lung 58% | A549/ATCC NSCLC 63.6% | 786-0 renal 85.9% | COLO 205 colon 104% | DU-145 prostate 94.4% | K-562 leukemia 52.9% | MALME-3M melanoma 39.7% | MDA-MB-231 breast 92.8% | RXF 393 renal 99.7% | SF-268 CNS 61% | SF-295 CNS 35.9% | SF-539 CNS 68.4% | UACC-257 melanoma 59.2% | M14 melanoma 82.2% | HCT-15 colon 87.2%

CN(C)C=Nc1cc(Cl)ccc1Cl
inactive: NCI-H23 lung 101% | NCI-H226 lung 96.3% | HOP-62 NSCLC 99.9% | NCI-H460 lung 116% | NCI-H522 lung 97.2% | A549/ATCC NSCLC 92.1% | 786-0 renal 111% | COLO 205 colon 109% | DU-145 prostate 117% | K-562 leukemia 110% | MALME-3M melanoma 118% | MDA-MB-231 breast 103% | RXF 393 renal 112% | SF-268 CNS 112% | SF-295 CNS 97% | SF-539 CNS 111% | UACC-257 melanoma 90.2% | M14 melanoma 107% | HCT-15 colon 103%

Cc1cc(C)c(NC(=O)c2sc3nc4c(cc3c2N)C(=O)CCC4)c(C)c1
inactive: NCI-H23 lung 33% | NCI-H226 lung 77.1% | HOP-62 NSCLC 36.9% | 786-0 renal 30.4% | DU-145 prostate 10% | K-562 leukemia 19.8% | MALME-3M melanoma 42.1% | MDA-MB-231 breast 35.7% | SF-268 CNS 38.6% | UACC-257 melanoma 48.7% | M14 melanoma 16.4% | HCT-15 colon 31.8%
active: NCI-H460 lung 6.43% | NCI-H522 lung -14.7% | COLO 205 colon -6.14% | RXF 393 renal -6.66% | SF-295 CNS -11.3% | SF-539 CNS -6.5%

COc1ccc(CN2CCC(N3CCCC3=O)c3cc(Cl)ccc32)cc1 (stereo not drawn)
inactive: NCI-H23 lung 96% | NCI-H226 lung 114% | HOP-62 NSCLC 98.3% | NCI-H460 lung 110% | NCI-H522 lung 75.6% | A549/ATCC NSCLC 104% | 786-0 renal 109% | COLO 205 colon 110% | DU-145 prostate 116% | K-562 leukemia 106% | MALME-3M melanoma 88.6% | MDA-MB-231 breast 123% | RXF 393 renal 126% | SF-268 CNS 108% | SF-295 CNS 124% | SF-539 CNS 110% | UACC-257 melanoma 112% | M14 melanoma 97% | HCT-15 colon 104%

CCCCCCN1C(=O)C2=C(c3ccc(Cl)cc3)Nc3c(c(C)nn3-c3ccccc3)C2c2ccccc21 (stereo not drawn)
inactive: NCI-H23 lung 98.6% | NCI-H226 lung 77.5% | HOP-62 NSCLC 96.8% | NCI-H460 lung 106% | NCI-H522 lung 80.7% | A549/ATCC NSCLC 85.2% | 786-0 renal 89% | COLO 205 colon 106% | DU-145 prostate 104% | K-562 leukemia 85.3% | MALME-3M melanoma 90.9% | MDA-MB-231 breast 103% | RXF 393 renal 83.7% | SF-268 CNS 103% | SF-295 CNS 92.4% | SF-539 CNS 105% | UACC-257 melanoma 90.7% | M14 melanoma 103% | HCT-15 colon 93.4%

Nc1nc(-c2ccccc2Cl)cc(-c2ccc(Cl)cc2Cl)n1
inactive: NCI-H23 lung 75.4% | NCI-H226 lung 87.7% | HOP-62 NSCLC 76.2% | NCI-H460 lung 49.8% | NCI-H522 lung 68.5% | A549/ATCC NSCLC 52.7% | 786-0 renal 90.2% | COLO 205 colon 64.9% | DU-145 prostate 91.4% | K-562 leukemia 27.3% | MALME-3M melanoma 86.6% | MDA-MB-231 breast 65% | RXF 393 renal 75.8% | SF-268 CNS 65.9% | SF-295 CNS 38.7% | SF-539 CNS 72.2% | UACC-257 melanoma 93% | M14 melanoma 53.5% | HCT-15 colon 90.2%

CCN(CC)CCSCCN(CC)CC
inactive: NCI-H23 lung 102% | NCI-H226 lung 101% | NCI-H322M lung 109% | NCI-H460 lung 102% | NCI-H522 lung 84.1% | 786-0 renal 102% | COLO 205 colon 106% | DU-145 prostate 109% | K-562 leukemia 100% | MALME-3M melanoma 106% | MDA-MB-231 breast 118% | RXF 393 renal 104% | SF-268 CNS 106% | SF-295 CNS 101% | SF-539 CNS 97% | UACC-257 melanoma 97.6% | M14 melanoma 111% | HCT-15 colon 97.9%
